Results: PubChem BioAssay
Activity calls are given as the source filed them.

What was measured:
[1] = test system: Plasmodium falciparum Sir2 (PF13_0152, Sir2A); assay: pfSir2 binders on small-molecule microarrays, primary screen, biochemical, small-molecule microarray, 635 nm fluorescence (AID 1098); conditions: small-molecule microarray binding, fluorescence 635 nm; higher = more signal;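 further: score merges spot fluorescence intensity with its signal-to-noise ratio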
[2] = small-molecule microarray binders of probe aDKK1, primary screen, biochemical, biotinylated probe, 635/667 nm fluorescence (AID 1099); conditions: higher = more signal;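 further: score merges 667nm spot fluorescence with signal to noise across triplicate slides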
[3] = small-molecule microarray binders of probe aCHRDL2, primary screen, biochemical, biotinylated probe, 635/667 nm fluorescence (AID 1100); conditions: higher = more signal
[4] = splicing luciferase reporter signal modulators, primary screen, spliceosome inhibition project, cell-based, HEK293, splice +/- reporter (AID 1101); conditions: luminescence, 24 h, higher = more signal, called active from +8 up or from −8 down;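 further: HEK293 cells carrying a splicing-competent luciferase reporter gene; test concentration not given here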
[5] = molecular target: Fibroblast growth factor 10 (Homo sapiens) (UniProt O15520); assay: FGF10 binders on small-molecule microarrays, primary screen, biochemical, small-molecule microarray, 635 nm fluorescence (AID 1102); conditions: FGF10 binding, fluorescence 635 nm, higher = more signal
[6] = test system: glycogen synthase kinase-3 (GSK3A per assay name; protocol says GSK3B); assay: GSK3 binders on small-molecule microarrays, primary screen, biochemical, small-molecule microarray, 635 nm fluorescence, GSK3A (AID 1103); conditions: small-molecule microarray binding, fluorescence 635 nm; higher = more signal; further: the record names both GSK3A and GSK3B
[7] = molecular target: Epidermal growth factor receptor (Homo sapiens) (UniProt P00533); assay: EGFR binders on small-molecule microarrays, primary screen, biochemical, small-molecule microarray, 635 nm fluorescence (AID 1104); conditions: EGFR binding, higher = more signal;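 further: score merges 667 nm emission intensity with spot signal to noise over triplicate slides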
[8] = molecular target: Follistatin-related protein 3 (Homo sapiens) (UniProt O95633); assay: FSTL3 binders on small-molecule microarrays, primary screen, biochemical, small-molecule microarray, 635 nm fluorescence (AID 1105); conditions: FSTL3 binding, higher = more signal;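 further: score merges emission near 667 nm and signal to noise per printed spot across three slides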
[9] = molecular target: Dickkopf-related protein 1 (Homo sapiens) (UniProt O94907); assay: DKK1 binders on small-molecule microarrays, primary screen, biochemical, small-molecule microarray, 635 nm fluorescence scan (AID 1106); conditions: DKK1 binding, higher = more signal;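 further: score merges emission near 667 nm with signal to noise over three replicate slides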
[10] = test system: Inhibin beta A chain (activin A); assay: INHBA (activin A) binders on microarrays, primary screen, biochemical, small-molecule microarray, 635 nm fluorescence scan (AID 1107); conditions: small-molecule microarray binding, higher = more signal;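 further: mouse activin A protein probed at 4.33 µg/mL on printed slides; score merges bound-protein fluorescence near 667 nm with spot signal-to-noise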
[11] = test system: Human papillomavirus type 1a protein E7 (residues 44-93); assay: HPV1a E7 fragment binders on microarrays, primary screen, biochemical, small-molecule microarray, residues 44-93, 635 nm fluorescence (AID 1108); conditions: small-molecule microarray binding, fluorescence 635 nm; higher = more signal;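 further: E7 fragment applied at 1 µg/mL in TBST for 1 h at 4 C; score combines spot fluorescence with its signal to noise ratio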
[12] = modulators of HCV replicon luciferase signal, primary screen, HCV replication inhibitor project, Huh7 cells, luciferase reporter (AID 1109); conditions: 48 h, higher = more signal;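 further: huh7 hepatoma cells harbouring a luciferase neomycin HCV replicon reporter; luciferase luminescence as measure of HCV replicon replication; test concentration not given here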
[13] = molecular target: Left-right determination factor 2 (Homo sapiens) (UniProt O00292); assay: LEFTY2 binders on small-molecule microarrays, primary screen, biochemical, small-molecule microarray, 635 nm fluorescence scan (AID 1110); conditions: LEFTY2 binding, higher = more signal
[14] = molecular target: Calmodulin-1 (Homo sapiens) (UniProt P0DP23); assay: CALM1 binders on microarrays, EGTA buffer, profiling panel, biochemical, small-molecule microarray, Cy5-labelled CALM1 (AID 1111); conditions: Cy5-CALM1 binding fluorescence, higher = more signal;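 further: labelled calmodulin applied in Tris saline Tween buffer holding calcium plus EGTA and DTT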
[15] = molecular target: Calmodulin-1 (Homo sapiens) (UniProt P0DP23); assay: calcium-bound CALM1 binders on microarrays, profiling panel, artefact control for SMM control-protein annotation, biochemical, small-molecule microarray, Cy5-labelled CALM1, plus calcium (AID 1112); conditions: Cy5-CALM1 binding fluorescence, higher = more signal;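 further: score merges spot fluorescence with signal to noise from triplicate slides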
[16] = small-molecule microarray binders of probe aWnt5a, primary screen, biochemical, biotinylated probe, 635/667 nm fluorescence (AID 1113); conditions: higher = more signal;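 further: score merges 667 nm fluorescence intensity with signal-to-noise per printed feature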
[17] = small-molecule microarray binders of probe aShh, primary screen, biochemical, biotinylated probe, 635/667 nm fluorescence (AID 1114); conditions: higher = more signal;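 further: probe is biotin-labelled aShh protein from a stem cell growth factor screen; measures binding of labelled protein to compounds printed on the slide; score merges feature fluorescence at 667 nm with signal-to-noise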
[18] = small-molecule microarray binders of probe aNog, primary screen, biochemical, biotinylated probe, 635/667 nm fluorescence (AID 1115); conditions: higher = more signal;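 further: probe is biotinylated aNog protein used at 0.15 µg/mL for 1 h at 4 C; z-score combines 667 nm fluorescence of each spot with its signal to noise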
[19] = molecular target: Torsin-1A-interacting protein 1 (Homo sapiens) (UniProt Q5JTV8); assay: LAP1 binders from COS7 cell lysate, primary screen, small-molecule microarray, 635/667 nm fluorescence (AID 1116); conditions: COS7-hLAP1 lysate binding, 635 nm fluorescence, higher = more signal
[20] = molecular target: Alpha-bungarotoxin (Bungarus multicinctus) (UniProt P60615); assay: alpha-bungarotoxin binders on microarray, profiling panel, artefact control for SMM control protein annotation, biochemical, small-molecule microarray, Alexa647 label, 635/667 nm fluorescence (AID 1117); conditions: alpha-BTX-A647 binding fluorescence, higher = more signal
Sequence of Alpha-bungarotoxin (Bungarus multicinctus) (P60615 whole entry, looked up): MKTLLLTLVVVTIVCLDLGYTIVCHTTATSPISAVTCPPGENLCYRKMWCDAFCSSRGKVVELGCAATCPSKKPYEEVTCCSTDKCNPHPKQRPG

Sequence of Torsin-1A-interacting protein 1 (Homo sapiens) (Q5JTV8 whole entry, looked up): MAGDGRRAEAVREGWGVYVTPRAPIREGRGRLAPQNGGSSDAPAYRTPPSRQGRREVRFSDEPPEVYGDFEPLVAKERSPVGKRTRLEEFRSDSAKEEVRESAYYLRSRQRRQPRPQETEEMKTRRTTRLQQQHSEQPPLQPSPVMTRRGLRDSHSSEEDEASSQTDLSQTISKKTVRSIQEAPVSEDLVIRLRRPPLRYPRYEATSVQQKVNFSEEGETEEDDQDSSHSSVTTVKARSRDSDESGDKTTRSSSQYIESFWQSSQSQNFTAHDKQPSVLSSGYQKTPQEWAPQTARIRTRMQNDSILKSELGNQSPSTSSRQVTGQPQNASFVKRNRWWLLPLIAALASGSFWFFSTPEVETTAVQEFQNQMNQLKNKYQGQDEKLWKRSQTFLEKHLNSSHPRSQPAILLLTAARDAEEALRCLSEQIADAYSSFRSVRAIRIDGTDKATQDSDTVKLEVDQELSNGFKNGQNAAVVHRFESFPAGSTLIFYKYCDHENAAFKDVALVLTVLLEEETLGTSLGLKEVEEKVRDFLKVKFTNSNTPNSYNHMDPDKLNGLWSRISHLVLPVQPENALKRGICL
Sequence of Left-right determination factor 2 (Homo sapiens) (O00292 whole entry, looked up): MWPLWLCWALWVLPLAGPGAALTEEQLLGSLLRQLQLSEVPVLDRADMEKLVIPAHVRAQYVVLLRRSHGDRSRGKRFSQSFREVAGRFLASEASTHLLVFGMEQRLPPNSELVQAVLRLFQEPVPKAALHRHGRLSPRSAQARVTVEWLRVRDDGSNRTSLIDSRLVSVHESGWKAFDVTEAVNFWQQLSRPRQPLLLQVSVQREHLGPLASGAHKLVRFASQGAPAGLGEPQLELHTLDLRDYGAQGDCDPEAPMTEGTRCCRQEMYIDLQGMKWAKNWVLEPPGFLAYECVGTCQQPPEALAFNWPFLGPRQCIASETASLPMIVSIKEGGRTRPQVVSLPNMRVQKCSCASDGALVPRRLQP
Sequence of Fibroblast growth factor 10 (Homo sapiens) (O15520 whole entry, looked up): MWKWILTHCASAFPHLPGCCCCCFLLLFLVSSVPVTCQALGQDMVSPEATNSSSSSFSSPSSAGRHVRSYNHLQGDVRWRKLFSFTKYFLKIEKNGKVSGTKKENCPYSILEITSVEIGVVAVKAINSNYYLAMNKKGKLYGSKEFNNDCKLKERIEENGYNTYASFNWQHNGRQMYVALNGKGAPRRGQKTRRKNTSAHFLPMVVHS
Sequence of Dickkopf-related protein 1 (Homo sapiens) (O94907 whole entry, looked up): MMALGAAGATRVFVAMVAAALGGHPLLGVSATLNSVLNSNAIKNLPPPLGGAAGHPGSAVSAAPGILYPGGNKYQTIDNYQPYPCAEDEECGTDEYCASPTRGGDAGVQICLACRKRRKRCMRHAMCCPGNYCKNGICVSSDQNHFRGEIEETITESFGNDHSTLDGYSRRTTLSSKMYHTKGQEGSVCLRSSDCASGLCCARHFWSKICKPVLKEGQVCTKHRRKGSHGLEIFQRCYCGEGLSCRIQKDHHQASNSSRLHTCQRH
Sequence of Epidermal growth factor receptor (Homo sapiens) (P00533 whole entry, looked up): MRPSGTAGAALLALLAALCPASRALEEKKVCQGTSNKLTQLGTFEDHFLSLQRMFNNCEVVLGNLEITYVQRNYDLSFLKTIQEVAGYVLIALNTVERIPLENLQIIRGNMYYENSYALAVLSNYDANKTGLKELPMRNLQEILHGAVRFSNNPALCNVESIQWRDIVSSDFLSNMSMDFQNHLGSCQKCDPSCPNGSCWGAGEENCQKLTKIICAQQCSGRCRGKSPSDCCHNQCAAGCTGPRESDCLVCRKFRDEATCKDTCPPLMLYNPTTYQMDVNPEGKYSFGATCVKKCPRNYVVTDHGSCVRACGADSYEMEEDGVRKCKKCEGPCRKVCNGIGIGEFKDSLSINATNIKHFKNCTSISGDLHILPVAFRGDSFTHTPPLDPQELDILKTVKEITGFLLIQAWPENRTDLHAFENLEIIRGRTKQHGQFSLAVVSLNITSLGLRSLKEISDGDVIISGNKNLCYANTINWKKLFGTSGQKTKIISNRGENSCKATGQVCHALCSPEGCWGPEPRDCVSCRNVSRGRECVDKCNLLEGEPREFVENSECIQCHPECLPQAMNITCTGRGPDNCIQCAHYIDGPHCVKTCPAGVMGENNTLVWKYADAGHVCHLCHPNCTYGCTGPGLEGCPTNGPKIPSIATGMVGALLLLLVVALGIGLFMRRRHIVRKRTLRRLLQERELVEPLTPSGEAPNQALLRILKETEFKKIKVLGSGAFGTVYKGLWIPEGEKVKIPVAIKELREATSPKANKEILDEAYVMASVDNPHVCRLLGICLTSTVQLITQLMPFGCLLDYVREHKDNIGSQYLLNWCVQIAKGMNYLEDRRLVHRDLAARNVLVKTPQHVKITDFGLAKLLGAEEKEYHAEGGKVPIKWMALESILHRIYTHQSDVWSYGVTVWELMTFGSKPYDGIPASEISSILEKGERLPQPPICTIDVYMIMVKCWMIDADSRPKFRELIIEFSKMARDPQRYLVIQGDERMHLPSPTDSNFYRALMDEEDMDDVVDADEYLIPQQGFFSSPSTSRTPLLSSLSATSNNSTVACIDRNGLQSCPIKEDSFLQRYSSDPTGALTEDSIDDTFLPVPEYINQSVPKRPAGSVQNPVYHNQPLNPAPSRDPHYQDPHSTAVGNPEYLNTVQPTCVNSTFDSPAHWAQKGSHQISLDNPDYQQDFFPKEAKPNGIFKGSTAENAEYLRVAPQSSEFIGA
Sequence of Follistatin-related protein 3 (Homo sapiens) (O95633 whole entry, looked up): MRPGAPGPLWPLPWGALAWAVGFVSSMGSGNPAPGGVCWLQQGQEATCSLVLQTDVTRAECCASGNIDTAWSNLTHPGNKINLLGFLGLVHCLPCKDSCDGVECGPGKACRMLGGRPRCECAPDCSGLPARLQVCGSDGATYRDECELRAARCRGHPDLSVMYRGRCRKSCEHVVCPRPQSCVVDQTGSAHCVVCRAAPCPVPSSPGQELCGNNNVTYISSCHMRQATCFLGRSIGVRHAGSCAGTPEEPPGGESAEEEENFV

SMILES	composite z-score [1]	composite z-score [2]	composite z-score [3]	z-score [4]	composite z-score [5]	composite z-score [6]	composite z-score [7]	composite z-score [8]	composite z-score [9]	composite z-score [10]	composite z-score [11]	z-score [12]	composite z-score [13]	composite z-score [14]	composite z-score [15]	composite z-score [16]	composite z-score [17]	composite z-score [18]	composite z-score [19]	composite z-score [20]
CCOC(=O)C[C@H]1[C@H](OC(=O)c2cc3ccccc3oc2=O)[C@@H](NC(=O)CC(C)C)c2cc(OCCCO)ccc2N1C(=O)Cc1ccc(OC)cc1	0.621	-0.283	-0.309	-0.339 (inactive)	0.942	0.523	0.145	0.91	0.481	-0.0372	0.653	-0.0665	0.455	-0.0388	-0.61	-0.16	-0.206	-0.238	0.571	-0.472
C=CCC(OC(C)=O)[C@@H]1[C@@H](N(Cc2cc3ccccc3o2)C(=O)c2cccc3ccccc23)c2cc(OCCCO)ccc2N1C(=O)c1ccc2ccccc2n1 (stereo not given in full)	-0.408	0.749	0.317	-0.73 (inactive)	0.169	0.0025	0.3	-0.0659	0.121	1.1	0.193	0.0107	0.186	-0.153	0.304	-0.0346	-0.0813	-0.0381	0.615	0.0884
O=C1[C@H]2C=C(I)[C@H](C[C@@H]2OCCCCCCO)[C@@]12CO2	0.525	-0.261	0.191	0.0312 (inactive)	0.281	-0.454	0.677	1.39	1.15	1.43	-1.14	-2.67	0.687	-1.08	-1	-0.152	-0.0362	-0.422	-0.144	0.621
O=C1O[C@@H](c2ccccc2)[C@@H](c2ccccc2)N2[C@@H](c3ccc(OCCO)cc3)[C@]3(C(=O)Nc4ccc(C#CC5(O)CCCCCC5)cc43)[C@@H](C(=O)Nc3nc4ccccc4s3)[C@H]12	0.943	0.552	0.662	-0.102 (inactive)	1.39	1.31	0.533	1.38	0.553	0.541	1.44	-2.29	0.755	1.6	0.646	0.0775	0.156	0.516	1.34	1.41
COc1ccc([Si](C)(C)[C@@H]2[C@@H](CC(=O)N3Cc4ccccc4C[C@H]3CO)O[C@]3(C(=O)N(Cc4cccc(N5CCOC5=O)c4)c4ccccc43)[C@H]2C)cc1	1.21	-0.503	-0.562	-0.589 (inactive)	0.628	0.717	1.01	1.37	1.21	0.792	1.02	-3.46	0.736	-0.695	-0.611	-0.0684	-0.0243	-0.397	0.0192	0.258
CN(C)CCCCNC(=O)[C@H]1C[C@H]2C(=O)NCC(=O)N2[C@H]1c1ccc(O)cc1	0.978	-0.114	0.0669	-0.127 (inactive)	-0.14	-0.286	-0.603	-0.107	0.0896	-0.0569	-0.392	0.143	-0.735	-0.608	0.577	-0.145	-0.501	-0.248	-0.38	0.52
CC(C)C(O)C1C=CC2C(=O)NC(=O)C2N1Nc1ccccn1 (stereo not given)	1.09	0.886	0.542	1.02 (inactive)	0.109	0.352	-0.216	0.401	-0.0362	1.4	0.927	-0.43	0.108	0.0802	-0.187	0.009	-0.0793	0.116	0.325	0.631
C=C(COC)C(=O)CC[C@@H](OC(C)=O)c1ccccc1OCCO	1.29	-0.232	0.313	1.34 (inactive)	1.53	-0.0163	-0.0143	0.209	-0.306	1.38	0.0358	-2.72	0.325	-0.85	-0.976	-0.175	-0.0626	0.493	1.28	0.0746
CCCC=C(CCC)[C@@H](NC(=O)OCC(C)C)c1ccc(C(=O)OC)cc1	0.458	-0.315	-0.411	-2.36 (inactive)	0.674	0.788	0.471	0.414	0.85	-0.155	0.903	-1.02	0.66	0.059	-0.307	-0.217	-0.138	-0.0496	0.0246	-0.376
COc1cc(C(O)C2C=CC3C(=O)N(c4ccccc4)C(=O)C3N2Nc2ccccc2)cc(OC)c1OC (stereo not given)	1.27	1.03	1.13	1.28 (inactive)	1.25	1.31	-0.304	1.07	-0.586	0.484	1.46	-0.63	-0.0844	1.84	0.613	0.0472	0.551	1.66	1.6	1.9
COc1ccc([Si](C)(C)[C@@H]2[C@@H](CC(=O)N(CCO)Cc3ccccc3)O[C@]3(C(=O)N(Cc4ccc(N5C(=O)c6cccc7cccc5c67)cc4)c4ccccc43)[C@H]2C)cc1	1.17	-0.0669	0.0161	-1.33 (inactive)	0.404	0.01	0.317	0.12	0.283	0.516	0.749	-4.47	0.495	0.553	0.822	-0.124	0.0725	0.189	0.762	2.24
